Records with an inconclusive call do not appear. Activity calls are given as the source filed them. Unless noted, calls follow the shape of the dose curve; as a rule, active = well fitted curve in the direction sought with a large enough effect in the repeat runs; inconclusive = weak or mixed curves; inactive = no such curve, though single readings can be large; an effect the other way counts as inactive or inconclusive.
How the values were obtained:
[1] = qHTS assay for small molecule agonists of the p53 signaling pathway (AID 651631; calls by dose curve; also: nearly all actives have a fitted effect of over 15% in size)
Summary of the method: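 Read-out is beta-lactamase FRET fluorescence measured 2 h after substrate addition at room temperature, in HCT-116 cells with a p53 response element-driven reporter exposed to compounds for 16 h at 37 °C.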

[2] = qHTS assay for small molecules that induce genotoxicity in human embryonic kidney cells expressing luciferase-tagged ATAD5 (AID 651632); also: nearly all actives have a fitted effect of over 15% in size
Summary of the method: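 Genotoxicity read-out via ATAD5-luciferase: HEK293T cells, 16 hr compound incubation at 37C, Amplite detection.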

[3] = qHTS assay for small molecule agonists of the p53 signaling pathway - cell viability (AID 651633; calls by dose curve;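 also: p53RE-bla HCT reporter cells with a stable beta-lactamase p53 reporter; series mostly up to about 83 µM; nearly all actives have a fitted effect of over 30% in size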)
Summary of the method: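 p53RE-bla cells were treated with compound for 16 hours at 37 C. Cytotoxicity was then measured as CellTiter-Glo luminescence after 30 min at room temperature.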

[4] = qHTS assay for small molecules that induce genotoxicity in human embryonic kidney cells expressing luciferase-tagged ATAD5 - cell viability (AID 651634; calls by dose curve; also: nearly all actives have a fitted effect of over 25% in size)
Summary of the method: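 Live-cell protease activity (CellTiter-Fluor, fluorescence) indicates viability. HEK293T cells with luciferase-tagged ATAD5; 15.5 hr compound treatment at 37C.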

[5] = qHTS assay to test for compound auto fluorescence at 590 nm (red) in HepG2 cells (AID 720674)
Summary of the method: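 Seeding: 2,000 HepG2 cells/well, MEM/10% FBS, overnight 37 C. Dosing: compound vs DMSO. Incubation: 1 hr, 37 C, 5% CO2. Read: fluorescence 540 ex/590 em, Rose Bengal sodium as red reference.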

[6] = qHTS assay to test for compound auto fluorescence at 535 nm (green) in HepG2 cells (AID 720675)
[7] = qHTS assay to test for compound auto fluorescence at 460 nm (blue) in HEK293 cells (AID 720678)
Summary of the method: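 HEK293 cells (2,000 per well, medium with 10% dialyzed FBS) attached for 4-5 hr at 37C, then received compound and stood overnight at 37C, 5% CO2. Blue fluorescence was read at Ex/Em 405/460 nm and expressed relative to triamterene.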

[8] = qHTS assay to test for compound auto fluorescence at 590 nm (red) in HEK293 cells (AID 720679)
Summary of the method: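 HEK293 cells (2,000/well, medium with 10% dialyzed FBS) attached for 4-5 hr at 37C, received 23 nL compound and were incubated overnight at 37C, 5% CO2. Red fluorescence was then read at 540/590nm Ex/Em, referenced to Rose Bengal sodium.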

[9] = qHTS assay to test for compound auto fluorescence at 535 nm (green) in HEK293 cells (AID 720680)
[10] = qHTS assay to test for compound auto fluorescence at 460 nm (blue) in HEK293 cell free culture (AID 720681)
Summary of the method: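 Compounds were added to cell-free DMEM with 10% FBS and fluorescence read directly. The blue channel used 405 nm excitation and 460 nm emission, with triamterene as the reference fluorophore.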

[11] = qHTS assay to test for compound auto fluorescence at 535 nm (green) in HEK293 cell free culture (AID 720682)
Summary of the method: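 Fluorescein serves as the green reference fluorophore; each compound's intrinsic emission at 535 nm (excitation 485 nm) is reported as an equivalent amount of that dye, measured in serum-containing DMEM without cells.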

[12] = qHTS assay to test for compound auto fluorescence at 590 nm (red) in HEK293 cell free culture (AID 720683)
Summary of the method: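 Cell-free wells of DMEM with 10% FBS received compound, and intrinsic fluorescence was read at excitation/emission 540/590 nm. Values expressed as equivalence to Rose Bengal sodium.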

[13] = qHTS assay to test for compound auto fluorescence at 590 nm (red) in HepG2 cell free culture (AID 720684)
Summary of the method: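 Compound was pinned into wells holding MEM with 10% FBS and no cells, and red fluorescence was read at Ex/Em 540/590 nm. Signal is expressed as auto fluorescence equivalency relative to Rose Bengal sodium.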

[14] = qHTS assay to test for compound auto fluorescence at 460 nm (blue) in HepG2 cell free culture (AID 720685)
Summary of the method: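 Compound (23 nL) or DMSO pinned into cell-free MEM with 10% FBS; blue fluorescence read at 405/460 nm excitation/emission, expressed as auto-fluorescence equivalency to triamterene.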

[15] = qHTS assay to test for compound auto fluorescence at 535 nm (green) in HepG2 cell free culture (AID 720686)
[16] = qHTS assay to test for compound auto fluorescence at 460 nm (blue) in HepG2 cells (AID 720687)
Summary of the method: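 HepG2 cells in MEM with 10% FBS, attached overnight at 37 C, were exposed to compound or DMSO for 1 hr at 37 C, 5% CO2. Blue fluorescence was read at 405/460 nm, with triamterene as reference fluorophore.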

[17] = target: Glucocorticoid receptor (Homo sapiens) (UniProt P04150); assay: qHTS assay to identify small molecule agonists of the glucocorticoid receptor (GR) signaling pathway (AID 720691; active = well fitted activation curve with a large enough effect in the signal ratio in the repeat runs, not every such curve was filed as active; the % refers to the signal ratio)
Summary of the method: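 Beta-lactamase reporter activity, read as fluorescence intensity, was measured in GR-bla HeLa cells exposed to compounds for 18 h at 37 C and then loaded with LiveBLAzer B/G FRET substrate for 2 h at room temperature.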

[18] = target: Glucocorticoid receptor (Homo sapiens) (UniProt P04150); assay: qHTS assay to identify small molecule antagonists of the glucocorticoid receptor (GR) signaling pathway (AID 720692; active = well fitted inhibition curve with a large enough effect in the signal ratio in the repeat runs, not every such curve was filed as active; the % refers to the signal ratio)
Summary of the method: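 Fluorescence from cleaved LiveBLAzer B/G FRET substrate reports GRE-driven beta-lactamase in HeLa cells; compounds are tested against 5 nM dexamethasone (final) over 18 h at 37 C, substrate incubation 2 h at room temperature.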

[19] = qHTS assay for small molecule disruptors of the mitochondrial membrane potential (AID 720635); also: potency is read from the fitted curve at half-maximal effect
Summary of the method: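 HepG2 cells exposed to compound 1 hr at 37C, then Mito-MPS dye 30 min. Ratio read of aggregate (540/590 nm) versus monomer (490/535 nm) fluorescence.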

[20] = qHTS assay for small molecule disruptors of the mitochondrial membrane potential - cell viability (AID 720634; calls by dose curve;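 also: human HepG2 liver cancer cells; series mostly up to about 83 µM; nearly all actives have a fitted effect of over 20% in size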)
Summary of the method: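 Human hepatoma HepG2 cells were treated for 1 hr with test chemicals, then given m-MPI dye and CellTiter-Glo. Cell viability reflects luminescence proportional to cellular ATP.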

Measured: Potency

Sequence of Glucocorticoid receptor (Homo sapiens) (P04150 whole entry, looked up): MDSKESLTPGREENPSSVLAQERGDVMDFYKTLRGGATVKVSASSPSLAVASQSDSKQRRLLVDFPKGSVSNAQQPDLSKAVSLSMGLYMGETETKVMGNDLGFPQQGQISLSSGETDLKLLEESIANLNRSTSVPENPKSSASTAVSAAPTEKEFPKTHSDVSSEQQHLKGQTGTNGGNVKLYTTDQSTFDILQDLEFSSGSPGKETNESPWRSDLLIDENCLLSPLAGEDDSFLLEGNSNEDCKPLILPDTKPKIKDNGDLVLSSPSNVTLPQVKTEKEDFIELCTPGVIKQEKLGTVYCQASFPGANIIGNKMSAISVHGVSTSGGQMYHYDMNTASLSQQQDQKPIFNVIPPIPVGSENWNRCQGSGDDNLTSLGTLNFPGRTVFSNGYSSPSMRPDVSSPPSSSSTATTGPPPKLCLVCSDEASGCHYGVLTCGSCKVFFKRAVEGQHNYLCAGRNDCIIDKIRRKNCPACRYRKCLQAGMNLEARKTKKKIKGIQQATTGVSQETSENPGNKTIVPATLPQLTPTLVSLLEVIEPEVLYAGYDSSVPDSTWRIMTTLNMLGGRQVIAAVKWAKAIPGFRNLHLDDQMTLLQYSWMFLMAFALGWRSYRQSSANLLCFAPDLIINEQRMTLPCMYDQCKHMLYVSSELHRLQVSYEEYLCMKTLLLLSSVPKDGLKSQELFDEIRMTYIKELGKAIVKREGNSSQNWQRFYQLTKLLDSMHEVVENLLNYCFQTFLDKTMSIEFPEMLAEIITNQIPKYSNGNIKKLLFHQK

C=C(C)CNCC
inactive: [1] | [2] | [3] | [4] | [5] | [6] | [7] | [8] | [9] | [10] | [11] | [12] | [13] | [14] | [15] | [16] | [17] | [18]

C=CC[N+](C)(C)CC=C
inactive: [1] | [2] | [3] | [4] | [19] | [5] | [6] | [7] | [8] | [9] | [10] | [11] | [12] | [14] | [15] | [17] | [18]

CSc1ccc(Cl)cc1
inactive: [1] | [2] | [3] | [4] | [19] | [5] | [6] | [7] | [9] | [10] | [11] | [12] | [13] | [14] | [15] | [17] | [18]

CCCCCCCCCCCC(=O)OC
inactive: [1] | [2] | [3] | [4] | [19] | [5] | [6] | [7] | [8] | [9] | [11] | [12] | [13] | [14] | [15] | [16] | [17] | [18]

Clc1ccccn1
inactive: [1] | [2] | [3] | [4] | [19] | [5] | [6] | [7] | [8] | [9] | [10] | [11] | [12] | [13] | [14] | [15]

CC(C)=CCl
inactive: [1] | [2] | [3] | [4] | [20] | [5] | [6] | [7] | [9] | [10] | [11] | [12] | [13] | [15] | [17] | [18]

Cc1ccc(C(C)C)c(O)c1
inactive: [1] | [2] | [3] | [4] | [5] | [6] | [7] | [8] | [9] | [10] | [11] | [12] | [13] | [14] | [15] | [17] | [18]

O=C1C(c2[nH]c3ccccc3c2O)=Nc2ccccc21
inactive: [1] | [2] | [3] | [4] | [5] | [6] | [7] | [8] | [9] | [10] | [11] | [12] | [13] | [14] | [15] | [17]
active: [19] 4.22 µM

COCCCN
inactive: [1] | [2] | [3] | [4] | [20] | [5] | [6] | [7] | [9] | [11] | [12] | [14] | [15] | [16] | [17] | [18]

CN(C)CCOC(=O)COc1ccc(Cl)cc1
inactive: [1] | [2] | [3] | [4] | [20] | [5] | [6] | [7] | [9] | [10] | [11] | [13] | [14] | [15] | [17] | [18]

COC(=O)CCCC(=O)OC
inactive: [1] | [2] | [3] | [4] | [5] | [6] | [7] | [8] | [9] | [11] | [12] | [13] | [14] | [15] | [17] | [18]

O=C(OCC1CCC2OC2C1)C1CCC2OC2C1 (stereo not drawn)
inactive: [1] | [2] | [3] | [4] | [5] | [6] | [7] | [8] | [9] | [11] | [14] | [15] | [16] | [17] | [18]

C=CC(C)CCCC(C)(C)O (stereo not drawn)
inactive: [1] | [2] | [3] | [4] | [20] | [5] | [6] | [7] | [9] | [11] | [12] | [13] | [14] | [15]

NCCNCCN
inactive: [1] | [2] | [3] | [4] | [5] | [6] | [7] | [8] | [9] | [10] | [11] | [12] | [13] | [14] | [15] | [16]

CC(C)(C#N)c1cc(Cn2cncn2)cc(C(C)(C)C#N)c1
inactive: [1] | [2] | [3] | [4] | [5] | [6] | [7] | [8] | [9] | [10] | [11] | [12] | [14] | [15] | [16] | [17] | [18]

C=CCc1ccc(OC)c(OC)c1
inactive: [1] | [2] | [3] | [4] | [20] | [5] | [6] | [7] | [9] | [10] | [11] | [12] | [13] | [15] | [16] | [17] | [18]

CC(O)CC(C)(C)O (stereo not drawn)
inactive: [1] | [2] | [3] | [4] | [20] | [5] | [6] | [7] | [9] | [10] | [11] | [15] | [16] | [17] | [18]

CC(=O)CCC=C(C)C
inactive: [1] | [2] | [3] | [4] | [20] | [5] | [6] | [7] | [9] | [11] | [14] | [15] | [16] | [17] | [18]
